Values joined by “and” are separate entries in the source; they are usually repeats but may differ in a detail not shown here. Identical values can stand only once. Inconclusive results are not listed. Active and inactive are the calls of the source.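 The calls were made as follows, unless noted: active = inhibition above the screen-wide mean plus 3 SD, about 51%; inactive = the rest.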
Key:
[1] = yeast TOR pathway RPL19A-GFP modulators, primary screen, cell-based, S. cerevisiae, multiplex flow cytometry (AID 1862; in the data active = percent of DMSO control GFP below about 86%;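 also: lower values mimic rapamycin by blocking the RPL19A rise seen in DMSO cells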); details: S. cerevisiae RPL19A-GFP strain, flow cytometry fluorescence, 3 h; at 10 µM; stronger effect = lower value
[2] = modulators of MEP2-GFP levels in yeast, primary screen, S. cerevisiae, multiplex flow cytometry (AID 1867;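 active = GFP response, as percent of the DMSO control, above the screen-wide mean plus 3 SD, about 139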;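 also: median GFP channel fluorescence of barcode-gated MEP2-GFP cells measured by flow cytometry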); details: S. cerevisiae MEP2-GFP strain, 3 h, at 10 µM, stronger effect = higher value, 100% means same as DMSO wells
[3] = modulators of CIT2-GFP expression in yeast, primary screen, S. cerevisiae, GFP fusion, multiplex flow cytometry (AID 1870;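 active = percent response above a set limit, the screen-wide mean plus 3 SD, cut at about 130% in these data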;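 also: barcoded CIT2-GFP strain pooled with four other GFP strains with rapamycin as positive control; median GFP fluorescence per well over plate mean of DMSO wells so 100% = DMSO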); details: 3 h, at 10 µM, stronger effect = higher value
[4] = modulators of LAP4-GFP expression in yeast, primary screen, S. cerevisiae, multiplex flow cytometry (AID 1873;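 active = GFP signal, as percent of the solvent control, above the screen mean plus 3 SD, about 149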); details: 3 h, at 10 µM, stronger effect = higher value
[5] = modulators of AGP1-GFP expression in yeast TOR pathway, primary screen, cell-based, multiplex flow cytometry, S. cerevisiae (AID 1887;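 active = GFP signal above the screen-wide mean plus 3 SD, that is over about 124.5% of the solvent control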;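 also: AGP1-GFP fusion strain of S. cerevisiae within a five-strain barcoded multiplex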); details: 3 h, at 10 µM, stronger effect = higher value
[6] = inhibitors of CD8+ T cell-vesicle binding, pilot screen, LFA-1/ICAM-1 modulator project, MLPCN validation set, flow cytometry (AID 2523;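 active = response below a set limit, under 55% cells CD8-positive and vesicle-bound, and CD8 cells' 90th-percentile brightness under 279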;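 as to vesicle binding response: mean PE anti-B7-1 fluorescence of CD8+ cells relative to row control; 100% = QL9-loaded vesicles with DMSO vehicle in the same plate row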); details: 2C mouse CD8+ T cells, at 7 µM, stronger effect = lower value; double positive events: measured here: CD8+/vesicle+ event percentage
[7] = target: Integrin beta-1 (Homo sapiens) + Integrin alpha-4 (Homo sapiens) (UniProt P13612+P05556); test: inhibition of HUTS-21 binding to VLA-4, pilot screen, VLA-4 allosteric modulator project, U937 cells, HUTS-21 mAb, flow cytometry, validation set (AID 2674;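 active = inhibition above 50%, about 3 SD of the validation set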;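 also: antibody binding induced by the VLA-4 ligand LDV present at three times its Kd; 0% = LDV ligand with antibody and no compound and 100% = antibody without LDV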); details: HUTS-21 LIBS mAb binding, at 6.7 µM, stronger effect = higher value, binding induced by LDV ligand
[8] = superoxide lowering in aged yeast cells, pilot screen, validation compound set (AID 2706;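 active = superoxide response below 65% of plate, a cut near 3 SD across the whole screen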;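 also: yeast exposed to compound for one week at 30 degrees C before staining; 100% = mean of all compound wells on the same plate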); details: S. cerevisiae aging, superoxide DHE fluorescence; at 10 µM; stronger effect = lower value
[9] = target: Beta-adrenergic receptor kinase 1 (Homo sapiens) (UniProt P25098); test: GRK2 binders displacing RNA aptamer, biochemical, validation, human GRK2, bead flow cytometry (AID 488806;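 active = aptamer binding inhibition above 30%, about 3 SD of noise from non-fluorescent compounds; inactive = inhibition at or below 30%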); details: bead-bound GRK2, FAM-aptamer displacement, at 10 µM, stronger effect = higher value
[10] = target: Beta-2 adrenergic receptor (Homo sapiens) (UniProt P07550); test: beta2AR agonists driving receptor internalization, pilot screen, cell-based, FAP fluorogen, flow cytometry, validation set (AID 504459;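 active = percent response above 42, roughly 3 SD of non-fluorescent test compounds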;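 also: agonist-driven loss of surface beta2AR via internalization measured by FAP dye flow cytometry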); details: Am2.2-beta2AR cells, FAP surface receptor flow cytometry; at 10 µM; stronger effect = higher value
[11] = target: AP-2 complex subunit beta (Homo sapiens) (UniProt P63010); test: inhibitors of arrestin peptide binding to AP2, pilot screen, biochemical, validation set, GST-AP2 beads, flow cytometry (AID 504541;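 active = inhibition above 54%, about 3 SD of non-fluorescent compounds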;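 also: AP2 carries R879A mutation and is captured from E. coli lysate; bead-bound FITC arrestin peptide fluorescence measuring arrestin peptide binding to AP2; 0% = DMSO wells and 100% = excess unlabeled arrestin peptide control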); details: FITC arrestin peptide, at 10 µM, stronger effect = higher value, AP2 beta2 appendage fragment, R879A mutant
[12] = yeast V-ATPase proton transport modulators, S. cerevisiae, pHLuorin, HTS validation (AID 504600; in the data active = response above about 15%;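 also: plate controls were DMSO for no effect and reference compound for full effect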); details: S. cerevisiae pHLuorin cytosolic pH, at 10 µM, stronger effect = higher value
[13] = test system: anti-desmoglein-3 scFv antibody binding to human DSG3; test: inhibitors of anti-DSG3 scFv binding to DSG3, pilot screen, biochemical, validation compound set, bead-based, flow cytometry (AID 588368;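 active = binding below the plate cutoff, the plate median minus 3 SD, with a reading above zero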;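 also: signal is the median channel fluorescence of bead-bound GFP antibody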); details: Protein G beads, DSG3-Fc, scFv-GFP binding, at 10 µM, stronger effect = lower value
[14] = inhibitors of fungal efflux pumps CDR1, CDR2, MDR1, pilot screen, validation compound set, multiplex, phenotypic (AID 588506;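 active = efflux inhibition above 0.42, the validation set average plus 4 SD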;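 also: Nile Red retained in cells so higher fluorescence means more efflux inhibition; 0 = negative control wells and 1 = enniatin B 25 µM full block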); details: S. cerevisiae pump-expressing triplex, Nile Red efflux flow cytometry; at 10 µM; stronger effect = higher value; the pumps come from Candida albicans
[15] = target: ATP-binding cassette sub-family B member 6 (Homo sapiens) (UniProt Q9NP58); test: ABCB6 transporter inhibitors, pilot screen, K562-ABCB6 cells, flow cytometry, validation set (AID 588550); details: K562-ABCB6 porphyrin accumulation, 1 h, at 10 µM, stronger effect = higher value;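 also: 0% = DMSO wells and 100% = benzethonium chloride 70 µM positive control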
[16] = promoters of myeloid differentiation in arrested cells, primary screen, cell-based, GFP/MAC1 double positive, flow cytometry, validation set (AID 588685;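 active = differentiation response of at least 50%, scaled between solvent and reference control, from cells with both markers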;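 also: compound exposure lasts four days before antibody staining and flow analysis; 0% = DMSO wells and 100% = 5 µM fulvestrant positive control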); details: ER-HoxA9 marrow cells, stronger effect = higher value, normalized: vehicle 0, fulvestrant 100

Sequence of Integrin beta-1 (Homo sapiens) + Integrin alpha-4 (Homo sapiens) (P05556 whole entry, looked up): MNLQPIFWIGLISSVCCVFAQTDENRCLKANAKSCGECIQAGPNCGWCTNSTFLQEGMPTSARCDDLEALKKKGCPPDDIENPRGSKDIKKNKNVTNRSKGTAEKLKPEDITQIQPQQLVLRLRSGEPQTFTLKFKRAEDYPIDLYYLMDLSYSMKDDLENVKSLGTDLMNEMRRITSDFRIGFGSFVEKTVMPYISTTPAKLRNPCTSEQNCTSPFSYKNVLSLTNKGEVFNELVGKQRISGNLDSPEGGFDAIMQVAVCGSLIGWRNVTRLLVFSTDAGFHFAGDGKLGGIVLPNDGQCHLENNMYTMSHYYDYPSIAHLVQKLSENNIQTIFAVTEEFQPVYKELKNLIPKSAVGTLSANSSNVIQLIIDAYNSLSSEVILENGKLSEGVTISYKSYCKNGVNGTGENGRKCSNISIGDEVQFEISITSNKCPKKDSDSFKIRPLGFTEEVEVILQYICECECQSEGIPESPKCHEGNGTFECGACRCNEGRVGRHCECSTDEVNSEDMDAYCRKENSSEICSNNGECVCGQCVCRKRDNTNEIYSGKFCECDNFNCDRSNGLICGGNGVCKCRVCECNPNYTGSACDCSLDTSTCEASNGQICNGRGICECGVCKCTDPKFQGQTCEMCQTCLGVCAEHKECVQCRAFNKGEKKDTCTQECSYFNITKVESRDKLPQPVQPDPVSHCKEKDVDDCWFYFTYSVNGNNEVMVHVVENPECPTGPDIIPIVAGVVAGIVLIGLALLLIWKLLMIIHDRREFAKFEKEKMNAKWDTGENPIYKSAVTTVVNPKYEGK
Sequence of Integrin beta-1 (Homo sapiens) + Integrin alpha-4 (Homo sapiens) (P13612 whole entry, looked up): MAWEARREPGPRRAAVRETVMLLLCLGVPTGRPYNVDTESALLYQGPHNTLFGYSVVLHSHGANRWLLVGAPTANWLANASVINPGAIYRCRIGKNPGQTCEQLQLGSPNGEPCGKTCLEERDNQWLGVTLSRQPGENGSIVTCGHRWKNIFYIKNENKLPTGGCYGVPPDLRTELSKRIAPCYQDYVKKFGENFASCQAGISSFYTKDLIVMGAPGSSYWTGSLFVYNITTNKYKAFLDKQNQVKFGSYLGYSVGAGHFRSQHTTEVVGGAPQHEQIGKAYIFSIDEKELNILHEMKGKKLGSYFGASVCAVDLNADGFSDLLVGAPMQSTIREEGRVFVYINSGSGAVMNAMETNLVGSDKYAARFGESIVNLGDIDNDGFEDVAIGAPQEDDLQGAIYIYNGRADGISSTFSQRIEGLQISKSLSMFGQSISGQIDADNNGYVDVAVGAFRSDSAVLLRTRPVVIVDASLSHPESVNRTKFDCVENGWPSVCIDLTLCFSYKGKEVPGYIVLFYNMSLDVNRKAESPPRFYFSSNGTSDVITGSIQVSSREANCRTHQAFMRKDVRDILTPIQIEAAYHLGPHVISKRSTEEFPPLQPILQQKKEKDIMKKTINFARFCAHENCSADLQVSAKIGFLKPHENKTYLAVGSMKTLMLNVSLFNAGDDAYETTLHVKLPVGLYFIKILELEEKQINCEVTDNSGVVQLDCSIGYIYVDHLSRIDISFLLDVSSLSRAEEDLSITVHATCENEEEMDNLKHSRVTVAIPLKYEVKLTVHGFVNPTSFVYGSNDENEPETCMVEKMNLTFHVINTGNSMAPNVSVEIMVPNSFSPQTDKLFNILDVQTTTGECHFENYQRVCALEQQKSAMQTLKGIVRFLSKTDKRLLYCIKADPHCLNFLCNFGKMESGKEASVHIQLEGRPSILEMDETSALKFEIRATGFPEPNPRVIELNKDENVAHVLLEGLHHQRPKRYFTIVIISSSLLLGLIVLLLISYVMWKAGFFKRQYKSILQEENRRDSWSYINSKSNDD
Sequence of Beta-2 adrenergic receptor (Homo sapiens) (P07550 whole entry, looked up): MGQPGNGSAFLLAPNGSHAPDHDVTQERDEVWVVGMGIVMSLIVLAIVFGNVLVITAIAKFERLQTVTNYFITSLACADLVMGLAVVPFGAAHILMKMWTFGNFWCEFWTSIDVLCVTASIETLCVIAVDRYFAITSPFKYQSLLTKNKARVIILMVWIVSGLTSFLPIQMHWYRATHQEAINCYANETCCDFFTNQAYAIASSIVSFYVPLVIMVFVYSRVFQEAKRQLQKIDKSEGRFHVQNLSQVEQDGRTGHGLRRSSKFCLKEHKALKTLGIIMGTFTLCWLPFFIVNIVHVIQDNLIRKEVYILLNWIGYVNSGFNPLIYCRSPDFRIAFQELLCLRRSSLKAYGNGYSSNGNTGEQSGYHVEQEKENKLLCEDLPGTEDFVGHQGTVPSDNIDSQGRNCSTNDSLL
Sequence of Beta-adrenergic receptor kinase 1 (Homo sapiens) (P25098 whole entry, looked up): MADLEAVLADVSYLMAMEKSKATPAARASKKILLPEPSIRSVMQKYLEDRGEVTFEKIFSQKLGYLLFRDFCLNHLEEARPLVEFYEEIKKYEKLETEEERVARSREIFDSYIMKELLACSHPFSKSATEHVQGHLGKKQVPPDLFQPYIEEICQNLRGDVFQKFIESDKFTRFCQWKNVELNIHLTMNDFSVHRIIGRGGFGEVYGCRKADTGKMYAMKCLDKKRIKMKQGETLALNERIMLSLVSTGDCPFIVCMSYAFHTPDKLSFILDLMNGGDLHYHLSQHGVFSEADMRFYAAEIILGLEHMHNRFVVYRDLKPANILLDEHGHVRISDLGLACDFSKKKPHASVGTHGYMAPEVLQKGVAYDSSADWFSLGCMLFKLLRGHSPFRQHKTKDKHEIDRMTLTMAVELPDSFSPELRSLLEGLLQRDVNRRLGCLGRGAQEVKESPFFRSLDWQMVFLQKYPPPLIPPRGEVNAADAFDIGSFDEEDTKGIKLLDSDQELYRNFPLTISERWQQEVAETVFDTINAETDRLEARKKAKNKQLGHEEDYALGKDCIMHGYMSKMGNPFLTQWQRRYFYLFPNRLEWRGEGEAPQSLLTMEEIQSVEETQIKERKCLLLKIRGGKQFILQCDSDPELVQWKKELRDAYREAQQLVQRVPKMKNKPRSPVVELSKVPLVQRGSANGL
Sequence of AP-2 complex subunit beta (Homo sapiens) (P63010 whole entry, looked up, the tested form may be a part, one chain of several): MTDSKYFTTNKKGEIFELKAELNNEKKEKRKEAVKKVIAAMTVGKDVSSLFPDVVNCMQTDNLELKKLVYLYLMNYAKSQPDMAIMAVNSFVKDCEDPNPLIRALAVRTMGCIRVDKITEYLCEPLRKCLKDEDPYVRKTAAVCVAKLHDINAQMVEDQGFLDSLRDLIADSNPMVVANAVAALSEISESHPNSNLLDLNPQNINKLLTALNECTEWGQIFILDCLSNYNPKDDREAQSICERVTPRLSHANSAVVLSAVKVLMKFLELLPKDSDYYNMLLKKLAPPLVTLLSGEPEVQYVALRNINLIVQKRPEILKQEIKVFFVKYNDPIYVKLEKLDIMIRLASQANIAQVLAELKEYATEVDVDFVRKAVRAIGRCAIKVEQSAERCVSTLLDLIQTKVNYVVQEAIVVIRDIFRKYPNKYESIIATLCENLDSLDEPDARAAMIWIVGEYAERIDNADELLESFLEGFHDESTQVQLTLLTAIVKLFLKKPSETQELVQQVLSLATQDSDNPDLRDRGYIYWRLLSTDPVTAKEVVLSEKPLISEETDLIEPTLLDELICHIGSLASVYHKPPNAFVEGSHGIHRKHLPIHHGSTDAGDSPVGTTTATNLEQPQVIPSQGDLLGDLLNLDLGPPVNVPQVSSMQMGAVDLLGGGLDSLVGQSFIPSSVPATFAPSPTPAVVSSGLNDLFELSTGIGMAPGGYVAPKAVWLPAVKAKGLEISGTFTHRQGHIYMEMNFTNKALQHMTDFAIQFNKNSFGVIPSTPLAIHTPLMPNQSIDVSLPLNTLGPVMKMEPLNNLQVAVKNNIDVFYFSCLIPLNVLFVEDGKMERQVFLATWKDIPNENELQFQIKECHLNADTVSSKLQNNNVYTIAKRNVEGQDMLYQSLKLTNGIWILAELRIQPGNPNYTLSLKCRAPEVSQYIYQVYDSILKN
Sequence of ATP-binding cassette sub-family B member 6 (Homo sapiens) (Q9NP58 whole entry, looked up): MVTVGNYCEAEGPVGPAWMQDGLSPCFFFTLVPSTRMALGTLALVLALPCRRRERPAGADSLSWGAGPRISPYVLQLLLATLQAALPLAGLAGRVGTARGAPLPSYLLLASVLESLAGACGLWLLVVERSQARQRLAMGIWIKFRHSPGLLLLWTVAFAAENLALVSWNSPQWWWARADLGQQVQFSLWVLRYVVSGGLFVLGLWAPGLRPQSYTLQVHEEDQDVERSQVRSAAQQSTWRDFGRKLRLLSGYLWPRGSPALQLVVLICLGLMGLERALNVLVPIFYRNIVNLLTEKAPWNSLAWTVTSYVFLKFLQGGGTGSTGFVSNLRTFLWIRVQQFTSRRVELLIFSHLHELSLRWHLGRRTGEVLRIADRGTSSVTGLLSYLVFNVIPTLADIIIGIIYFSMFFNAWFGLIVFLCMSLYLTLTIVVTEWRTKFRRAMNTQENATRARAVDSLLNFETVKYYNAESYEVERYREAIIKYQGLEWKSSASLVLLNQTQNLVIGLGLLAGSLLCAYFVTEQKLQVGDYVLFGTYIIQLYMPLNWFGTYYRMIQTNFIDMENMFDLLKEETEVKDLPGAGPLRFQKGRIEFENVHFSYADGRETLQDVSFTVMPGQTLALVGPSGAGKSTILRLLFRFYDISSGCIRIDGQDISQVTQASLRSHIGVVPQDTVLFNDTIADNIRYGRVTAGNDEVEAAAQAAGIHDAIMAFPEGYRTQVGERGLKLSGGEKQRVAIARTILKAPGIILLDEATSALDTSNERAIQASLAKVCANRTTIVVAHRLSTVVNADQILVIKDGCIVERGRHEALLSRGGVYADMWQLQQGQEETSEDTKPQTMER

SMILES	percent of DMSO control GFP [1]	GFP response vs DMSO [2]	percent response of DMSO control [3]	GFP response vs DMSO [4]	GFP response, % of DMSO [5]	double positive events [6]	vesicle binding response [6]	inhibition [7]	superoxide response (% of plate) [8]	aptamer binding inhibition [9]	response [10]	inhibition [11]	response [12]	binding (% of control) [13]	efflux inhibition (fraction of control) [14]	inhibition [15]	differentiation response [16]
COc1ccc(CCN2CNc3c(c(=O)n(C)c(=O)n3C)C2)cc1OC	99.8% (inactive)	103% (inactive)	102% (inactive)	118% (inactive)	116% (inactive)	60.5%	214% (inactive)	-1.97% (inactive)	93.5% (inactive)	-4% (inactive)	-3.69% (inactive)	-4.43% (inactive)	-9.61% (inactive)	99.7% (inactive)	0.04 (inactive)	-5% (inactive)	-4% (inactive)
CCn1cc(C(=O)O)c(=O)c2ccc(C)nc21	99.5% (inactive)	98.7% (inactive)	92.4% (inactive)	93.7% (inactive)	106% (inactive)	55.9%	172% (inactive)	-15.8% (inactive)	99.5% (inactive)	-1% (inactive)	3.04% (inactive)	-4.75% (inactive)	-3.3% (inactive)	108% (inactive)	0.085 (inactive)	-8% (inactive)	-4.57% (inactive)
CC(C)=CCCC1=CCC2C(=O)NNC(=O)C2C1 (centres undefined)	98.8% (inactive)	101% (inactive)	110% (inactive)	99.9% (inactive)	99.5% (inactive)	50.6%	61.5% (active)	-3.16% (inactive)	104% (inactive)	3% (inactive)	-19.2% (inactive)	-0.62% (inactive)	51.2% (active)	103% (inactive)	-0.1 (inactive)	4% (inactive)	-10.4% (inactive)
CC(=O)Oc1ccc2c(=O)c(Oc3ccccc3[N+](=O)[O-])coc2c1	99.8% (inactive)	131% (inactive)	111% (inactive)	78.7% (inactive)	95.6% (inactive)	60.6%	188% (inactive)	-0.33% (inactive)	121% (inactive)	3% (inactive)	-4.04% (inactive)	-1.47% (inactive)	0.8% (inactive)	101% (inactive)	-0.06 (inactive)	-4% (inactive)	0% (inactive)
CCn1c(N2CCN(CC(=O)c3c(C)n(C)c4ccc(OC)cc34)CC2)nc2c1c(=O)[nH]c(=O)n2C	101% (inactive)	104% (inactive)	97.8% (inactive)	91.4% (inactive)	99.9% (inactive)	60%	206% (inactive)	-18.1% (inactive)	100% (inactive)	1% (inactive)	-1.41% (inactive)	12.1% (inactive)	-2.91% (inactive)	101% (inactive)	-0.26 (inactive)	23% (inactive)	-2.69% (inactive)
COc1ccc(C(Cl)=C(c2ccc(OC)cc2)c2ccc(OC)cc2)cc1	102% (inactive)	109% (inactive)	91.9% (inactive)	90.7% (inactive)	98% (inactive)	62.9%	934% (inactive)	-8.75% (inactive)	95.2% (inactive)	4% (inactive)	1.32% (inactive)	18.5% (inactive)	-2.47% (inactive)	95.8% (inactive)	0.18 (inactive)	7% (inactive)	6.11% (inactive)
O=C(NC(Nc1ccccn1)C(Cl)(Cl)Cl)c1ccccc1 (centres undefined)	100% (inactive)	102% (inactive)	103% (inactive)	103% (inactive)	102% (inactive)	58.7%	157% (inactive)	-13.2% (inactive)	91.6% (inactive)	-1% (inactive)	1.87% (inactive)	-6.1% (inactive)	-1.51% (inactive)	99.8% (inactive)	0.25 (inactive)	-8% (inactive)	-10.4% (inactive)
CCc1ccc2oc(=O)cc(CN3CCC(C)CC3)c2c1	95% (inactive)	104% (inactive)	95.8% (inactive)	123% (inactive)	95.8% (inactive)	53.7%	178% (inactive)	-18.2% (inactive)	98.9% (inactive)	0% (inactive)	13.8% (inactive)	-0.51% (inactive)	85.2% (active)	103% (inactive)	-0.06 (inactive)	-5% (inactive)	-12% (inactive)
COc1ccc(CCN(C)CCCC(C#N)(c2cc(OC)c(OC)c(OC)c2)C(C)C)cc1OC (centres undefined)	100% (inactive)	99.3% (inactive)	111% (inactive)	82.8% (inactive)	98.6% (inactive)	57.7%	239% (inactive)	11% (inactive)	86% (inactive)	1% (inactive)	-12.7% (inactive)	-7.98% (inactive)	0.22% (inactive)	99.8% (inactive)	-0.01 (inactive)	9% (inactive)	3.18% (inactive)
O=C(/C=C/c1ccco1)Nc1ccccc1C(=O)O	98.1% (inactive)	105% (inactive)	107% (inactive)	94.8% (inactive)	109% (inactive)	65.9%	205% (inactive)	-31.9% (inactive)	124% (inactive)	11% (inactive)	5.64% (inactive)	-15.5% (inactive)	3.27% (inactive)	105% (inactive)	-0.3 (inactive)	-11% (inactive)	23.2% (inactive)
COc1ccc(OCc2cccc(C(=O)NN)c2)cc1	94.8% (inactive)	97.4% (inactive)	105% (inactive)	98.2% (inactive)	86.3% (inactive)	59.7%	167% (inactive)	-8.62% (inactive)	98.7% (inactive)	8% (inactive)	11.1% (inactive)	-3.59% (inactive)	-1.43% (inactive)	103% (inactive)	-0.28 (inactive)	3% (inactive)	-13.6% (inactive)
CCCCOc1cc(C(=O)NCCN(CC)CC)c2ccccc2n1	94.8% (inactive)	128% (inactive)	106% (inactive)	79.8% (inactive)	92.8% (inactive)	48.4% and 71.1%	187% (inactive) and 185% (inactive)	13.8% (inactive) and 14.2% (inactive)	88.6% (inactive) and 105% (inactive)	-2% (inactive) and -3% (inactive)	-3.62% (inactive)	-5.17% (inactive) and -1.67% (inactive)	-31% (inactive) and -1.46% (inactive)	145% (inactive) and 101% (inactive)	0.03 (inactive) and 0.09 (inactive)	11% (inactive) and 10% (inactive)	7.87% (inactive) and 9.01% (inactive)
O=C1C(Cc2ccccc2)NC(=S)N1c1ccccc1 (centres undefined)	96.1% (inactive)	105% (inactive)	92% (inactive)	115% (inactive)	99.4% (inactive)	60.7%	179% (inactive)	-14.1% (inactive)	98.2% (inactive)	5% (inactive)	-16.9% (inactive)	-7.42% (inactive)	13.2% (inactive)	98.7% (inactive)	-0.24 (inactive)	9% (inactive)	-28% (inactive)
O=C(NCCO)c1ccc(Cl)c(Cl)c1	103% (inactive)	104% (inactive)	102% (inactive)	99.1% (inactive)	107% (inactive)	59.4%	97% (inactive)	-11.8% (inactive)	105% (inactive)	-1% (inactive)	-1.25% (inactive)	-1.25% (inactive)	0.22% (inactive)	104% (inactive)	0.78 (active)	9% (inactive)	-10.4% (inactive)
C/C=C(/C(=C/C)c1ccc(O)cc1)c1ccc(O)cc1	90.4% (inactive)	135% (inactive)	95.2% (inactive)	81.4% (inactive)	87.7% (inactive)	63.9%	170% (inactive)	8.4% (inactive)	91.4% (inactive)	2% (inactive)	-4.98% (inactive)	13.1% (inactive)	-1.75% (inactive)	101% (inactive)	0.48 (active)	4% (inactive)	-7.37% (inactive)
O=C(NCCc1ccccc1)C1CCN(C2CCN(Cc3ccco3)CC2)CC1	98.6% (inactive)	105% (inactive)	101% (inactive)	118% (inactive)	120% (inactive)	58.9%	159% (inactive)	-9.63% (inactive)	92.6% (inactive)	-13% (inactive)	-41.8% (inactive)	-2.11% (inactive)	-0.87% (inactive)	126% (inactive)	-0.04 (inactive)	6% (inactive)	-5.97% (inactive)
N=c1c[n+](N2CCOCC2)[n-]o1	102% (inactive)	106% (inactive)	112% (inactive)	89.4% (inactive)	96.2% (inactive)	65%	236% (inactive)	13% (inactive)	92.1% (inactive)	3% (inactive)	-6.36% (inactive)	3.46% (inactive)	-0.08% (inactive)	95.1% (inactive)	-0.07 (inactive)	9% (inactive)	7.09% (inactive)

Reference: PubChem BioAssay
